Measured values from PubChem BioAssay (EPA / NIEHS).
Results filed as inconclusive are left out. Activity calls are given as the source filed them. The calls were made as follows: active = hit-call score of the fitted dose curve at least 0.9, where 1 is the maximum; inconclusive = response in the unintended direction; inactive = score below 0.9.

Each molecule was assayed on Glyceraldehyde-3-phosphate dehydrogenase (Homo sapiens) (UniProt P04406) (assay: CLD_GAPDH_6hr: CellzDirect (CLD) Gene Expression Assay for Baseline Control (Glyceraldehyde 3-phosphate dehydrogenase) at 6 hours (AID 2283681);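 also: active means increased signal relative to DMSO vehicle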).
Glyceraldehyde-3-phosphate dehydrogenase (Homo sapiens), sequence (P04406 whole entry, looked up): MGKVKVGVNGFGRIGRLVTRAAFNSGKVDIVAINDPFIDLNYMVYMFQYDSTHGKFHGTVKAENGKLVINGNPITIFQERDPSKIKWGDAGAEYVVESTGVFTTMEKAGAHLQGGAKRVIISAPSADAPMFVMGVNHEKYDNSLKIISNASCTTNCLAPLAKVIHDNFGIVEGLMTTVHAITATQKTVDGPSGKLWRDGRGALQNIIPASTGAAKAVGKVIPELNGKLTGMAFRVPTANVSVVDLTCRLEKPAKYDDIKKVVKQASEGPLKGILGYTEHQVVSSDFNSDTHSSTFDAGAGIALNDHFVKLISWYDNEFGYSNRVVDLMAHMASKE
Protocol: CLD_6hr is a cell-based, multiplexed-readout assay that uses hepatocyte, a human liver primary cell, with measurements taken at 6 hours after chemical dosing in a 96-well plate.CLD_GAPDH_6hr is one of 16 assay component(s) measured or calculated from the CLD_6hr assay. It is designed to make measurements of mRNA induction, a form of inducible reporter, as detected with chemiluminescence signals by Quantitative Nuclease Protection Assay (qNPA) technology.Data from the assay component CLD_GAPDH_6hr was analyzed at the endpoint, CLD_GAPDH_6hr, in the positive analysis fitting direction relative to DMSO as the negative control and baseline of activity. Using a type of inducible reporter, gain-of-signal activity can be used to understand changes in the reporter gene as they relate to the gene GAPDH. Furthermore, this assay endpoint can be referred to as a secondary readout, because this assay has produced multiple assay endpoints where this one serves a background control function. To generalize the intended target to other relatable targets, this assay endpoint is annotated to the background measurement intended target family, where subfamily is baseline control.
Human hepatocyte cultures were treated daily for two consecutive days with fresh dosing solutions containing appropriate concentrations of the 320 ToxCast chemicals (chemical identities were blinded to CellzDirect and other ToxCast collaborators), vehicle control (0.2% DMSO), and positive control inducers as summarized in Table 1. Due to the large number of treatment groups and chemicals examined, the ToxCast chemicals were divided into two groups (spanning two independent cultures of hepatocytes from separate donor preparations (Hu778: ToxCast plates 1 and 2; Hu776: ToxCast plates 3 and 4). Each preparation of human hepatocyte cultures was treated with respective vehicle control, medium only control, set of six positive controls/reference chemicals for the five hepatic receptor pathways, and a subset of eight of the ToxCast chemicals (indoxacarb, pyrithiobac-sodium, norflurazon, cyhalofop-butyl, methomyl, thiram, acetochlor, and propiconazole). These replicate data, coupled with internal replicates designed within the blinded ToxCast chemical library, provided additional data to evaluate interindividual differences between hepatocyte preparations and their potential impact on chemical profiles.Cell morphology and integrity were evaluated using phase-contrast microscopy as an indicator of hepatocyte cell health (Tyson & Green, 1987). Cultures for each treatment group (i.e., media, vehicle [0.2% DMSO], positive control inducers [multiple concentrations], and the ToxCast chemicals [multiple concentrations]) were observed and cell morphology was assessed relative to vehicle control cultures at each harvest time point (0, 6, 24, or 48 h). […] Images were evaluated at the conclusion of the study to assess changes in cell integrity and account for the effects of chemical exposure on uncharacteristic changes in concentration-dependent gene expression profiles. The results from these determinations of apparent cytotoxicity were annotated (yes/no) alongside the corresponding qNPA data for reference.At the conclusion of each treatment period, hepatocyte cultures (96-well) were washed with 1 volume of HBSS, lysed by addition of 25 ul ArrayPlate lysis buffer (HTG, Tucson, AZ), and 70 ul/well of Denaturation Oil, denatured by incubation at 95C for 10 min, and frozen at approximately -70C until analysis by nuclease protection assay (qNPA) (Roberts et al., 2007). For qNPA analysis, cell lysates were thawed at 50C for approximately 30 min, qNPA probes were added, and samples were incubated at 95C for 10 min to begin the detection process by denaturing the target RNA, dissociating the duplexes and secondary structure hybridization. At the conclusion of the hybridization period, S1 nuclease reagent was added to each sample to digest all nonprotected nucleotides at 50C for 60-90 min. […]
With `COc1nc(C)nc(NC(=O)NS(=O)(=O)c2ccccc2CCC(F)(F)F)n1` the outcome was “inactive”.
For `CN(C)C(=S)SSC(=S)N(C)C`, the outcome was “inactive”.
In the case of `CCCCOC(=O)c1ccccc1C(=O)OCCCC`, the outcome is reported as “inactive”.
With `CS/C(C)=N/OC(=O)N(C)SN(C)C(=O)O/N=C(\C)SC` the outcome was “inactive”.
With `Oc1ccccc1-c1ccccc1` the outcome was “inactive”.
With `CNC(=S)S` the outcome was “inactive”.
`Cc1cc(Cl)ccc1OCC(=O)O` was tested, and the outcome was “inactive”.
In the case of `CC(C)(C)c1ccc(CSc2cnn(C(C)(C)C)c(=O)c2Cl)cc1`, the outcome is reported as “inactive”.
With `COc1nc(NC(C)C)nc(NC(C)C)n1` the outcome was “inactive”.
`COC(=O)C=C(C)OP(=O)(OC)OC` was tested, and the outcome was “inactive”.
For `N#Cc1cc(Br)c(O)c(Br)c1`, the outcome was “inactive”.
With `CCCCNC(=O)n1c(NC(=O)OC)nc2ccccc21` the outcome was “inactive”.
With `CC(Oc1ccc(Cl)cc1Cl)C(=O)O` (centres undefined) the outcome was “inactive”.
For `CCOc1cc(Oc2ccc(C(F)(F)F)cc2Cl)ccc1[N+](=O)[O-]`, the outcome was “inactive”.
With `COC(=O)C(C)Oc1ccc(Oc2ccc(Cl)cc2Cl)cc1` (centres undefined) the outcome was “inactive”.
`COC(=O)N(OC)c1ccccc1COc1ccn(-c2ccc(Cl)cc2)n1` was tested, and the outcome was “inactive”.
With `N#Cc1nn(-c2c(Cl)cc(C(F)(F)F)cc2Cl)c(N)c1S(=O)C(F)(F)F` (centres undefined) the outcome was “inactive”.
With `CCNc1nc(Cl)nc(NC(C)C)n1` the outcome was “inactive”.
For `C=CC1(C)OC(=O)N(c2cc(Cl)cc(Cl)c2)C1=O` (centres undefined), the outcome was “inactive”.
In the case of `Cc1ccc(-c2c(Cl)nc(C#N)n2S(=O)(=O)N(C)C)cc1`, the outcome is reported as “inactive”.
`CNC(=O)ON=CC(C)(C)SC` was tested, and the outcome was “inactive”.
`COP(=S)(OC)Oc1nc(Cl)c(Cl)cc1Cl` was tested, and the outcome was “inactive”.
In the case of `CC(C)C1(C)N=C(c2nc3ccccc3cc2C(=O)O)NC1=O` (centres undefined), the outcome is reported as “inactive”.
For `O=C(Nc1ccccc1)Nc1ccnc(Cl)c1`, the outcome was “inactive”.
In the case of `CCCCC(CC)COC(=O)c1ccccc1C(=O)OCC(CC)CCCC` (centres undefined), the outcome is reported as “inactive”.
In the case of `COc1nc(C)nc(NC(=O)NS(=O)(=O)c2ccccc2Cl)n1`, the outcome is reported as “inactive”.
With `OC(c1ccc(Cl)cc1)(c1cncnc1)c1ccccc1Cl` (centres undefined) the outcome was “inactive”.
`CCOC(=O)CC(SP(=S)(OC)OC)C(=O)OCC` (centres undefined) was tested, and the outcome was “inactive”.
In the case of `Cc1c(F)c(F)c(COC(=O)C2C(/C=C(\Cl)C(F)(F)F)C2(C)C)c(F)c1F` (centres undefined), the outcome is reported as “inactive”.
For `O=C(O)c1nc(Cl)ccc1Cl`, the outcome was “inactive”.
With `CC1COC(Cn2cncn2)(c2ccc(Oc3ccc(Cl)cc3)cc2Cl)O1` (centres undefined) the outcome was “inactive”.
With `C=CCC1=C(C)[C@@H](OC(=O)[C@@H]2[C@@H](C=C(C)C)C2(C)C)CC1=O` the outcome was “inactive”.
For `CCOC(=O)C(Cl)Cc1cc(-n2nc(C)n(C(F)F)c2=O)c(F)cc1Cl` (centres undefined), the outcome was “inactive”.
For `CCON=C(CC)C1=C(O)CC(c2c(C)cc(C)cc2C)CC1=O` (centres undefined), the outcome was “inactive”.
`CCCCNC(=O)OCC#CI` was tested, and the outcome was “inactive”.
`CO/C=C(/C(=O)OC)c1ccccc1Oc1cc(Oc2ccccc2C#N)ncn1` was tested, and the outcome was “inactive”.
`CCNc1nc(Cl)nc(NCC)n1` was tested, and the outcome was “inactive”.
`CC(C)Oc1cc(-n2nc(C(C)(C)C)oc2=O)c(Cl)cc1Cl` was tested, and the outcome was “inactive”.
For `O=C(O)COc1nc(Cl)c(Cl)cc1Cl`, the outcome was “inactive”.
